Keap1-Nrf2 PPI = Keap1-Nrf2 protein-protein interaction inhibitors, primary screen, biochemical, fluorescence polarization, single point; inhibition, % at 9.4 µM; Kelch-like ECH-associated protein 1 (Homo sapiens), Q14145; 0.15% of 340,000 active; Keap1 Kelch-Nrf2 peptide fluorescence polarization, 1536-well; in the data active means inhibition above about 12%;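 further: human Keap1 Kelch domain with fluorescein labeled Nrf2 9mer peptide probe; 0% = neutral control wells and 100% = peptide positive control; higher means more block of Keap1 binding to Nrf2 peptide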
Target sequence (Q14145 whole entry, looked up, the tested form may be a part): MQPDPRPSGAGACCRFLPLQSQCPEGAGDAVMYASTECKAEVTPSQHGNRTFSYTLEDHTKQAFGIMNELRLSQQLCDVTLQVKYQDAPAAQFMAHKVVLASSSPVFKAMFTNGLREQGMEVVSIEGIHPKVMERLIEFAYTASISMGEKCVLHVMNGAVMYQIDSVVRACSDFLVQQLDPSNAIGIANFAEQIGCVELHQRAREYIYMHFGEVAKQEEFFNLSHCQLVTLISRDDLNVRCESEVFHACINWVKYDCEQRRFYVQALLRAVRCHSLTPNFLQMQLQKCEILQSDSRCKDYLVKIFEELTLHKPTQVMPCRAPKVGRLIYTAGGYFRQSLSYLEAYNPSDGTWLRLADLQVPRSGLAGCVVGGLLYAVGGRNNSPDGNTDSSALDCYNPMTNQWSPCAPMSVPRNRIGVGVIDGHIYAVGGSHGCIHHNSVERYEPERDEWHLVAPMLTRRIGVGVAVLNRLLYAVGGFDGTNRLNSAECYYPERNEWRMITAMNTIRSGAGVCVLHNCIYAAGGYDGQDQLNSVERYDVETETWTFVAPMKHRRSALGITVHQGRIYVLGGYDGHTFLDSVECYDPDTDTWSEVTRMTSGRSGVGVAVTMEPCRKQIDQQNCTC
RTF Ca sens act = cardiac RTF calcium sensitivity activators, primary screen, biochemical, IANBD-TnC fluorescence, EC20 calcium; IANBD-labeled TnC RTF fluorescence at EC20 calcium; 0% EC20 calcium, 100% full calcium; activation, % at 7.2 µM; 0.24% of 340,000 active; AID 493008, 2010;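 active means activation above the mean over all tested compounds plus 3 SD, cut at about 30% in these data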;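 further: rise in fluorescence read as greater calcium sensitivity of cardiac thin filaments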
RTF Ca sens inh = cardiac RTF calcium sensitivity inhibitors, primary screen, biochemical, IANBD-TnC fluorescence, EC70 calcium; AID 493244, 2011; IANBD-labeled cardiac RTF, Ca2+ fluorescence; inhibition, % at 7.15 µM; Troponin I, cardiac muscle (Homo sapiens) + Troponin T, cardiac muscle (Homo sapiens) + …; 0.12% of 340,000 active;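 active means inhibition above the mean inhibition of all tested compounds plus 3 SD, cut at about 17% in these data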;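 further: assay run at fixed EC70 calcium of 1.6 mM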
LANA-H2A inh = blockers of LANA interaction with H2A/H2B – biochemical, FP readout, HTS, primary screen; inhibition, % (test concentration not listed); cell-free LANA-H2A/H2B peptide, fluorescence polarization; Protein LANA1 (Human herpesvirus 8 type P (isolate GK18)), Q9QR71; 0.6% of 320,000 active; in the data active means inhibition mostly above about 10%, no sharp cut-off; inactive means mostly below about 6.7%
LANA DNA inh = inhibitors of KSHV C-LANA binding to DNA, primary screen, biochemical, fluorescence polarization, FAM-LBS DNA, MBP-C-LANA, single point; 0.078% of 340,000 active; inhibition, % at 9 µM;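 active means highest replicate inhibition at or above 60% at 9 µM, even if other replicates fall short; inactive means all replicates below 60% inhibition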;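 further: 0% = neutral control wells and 100% = 4 µM acridine orange control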
* hit, by the source's call; i = inactive; nt = not tested or not shown; + = active, no number. Most compounds without a hit are left out; they make up all but 0.98% or so of the library.

SMILES	Keap1-Nrf2 PPI	RTF Ca sens act	RTF Ca sens inh	LANA-H2A inh	LANA DNA inh
COc1ccccc1N1CCN(C(=O)c2cc3c(=O)n4cccc(C)c4nc3s2)CC1	0	2	0	26*	-1
CC(=O)Oc1ccc2c(c1)Oc1cc(OC(C)=O)ccc1C21OC(=O)c2ccccc21	15*	+	i	142*	168*
C=CC(=O)Nc1cccc(N(C)c2ccnc(Nc3ccc(N4CCN(C)CC4)cc3)n2)c1	-9	1	-19	nt	-12
CCCn1c(=N)c(C#N)cc2c(=O)n3ccccc3nc21	-1	-4	4	13*	-1
O=C(Nc1ccccc1)c1ccccc1CCc1ccccc1	-5	13	-3	23*	-1
CCOC(=O)C(NC(=O)c1ccccc1)C(C)(C)SCc1ccccc1 (stereo not given)	0	-5	-4	nt	-1
COc1ccc2c(c1)c(=O)oc1cc(O)ccc12	2	0	0	0	0
O=C(COC(=O)Cc1ccsc1)Nc1ccc(Br)cc1	-2	-4	-1	nt	1
CCN1CCN(C(c2ccccc2)c2nnnn2CCc2ccc(OC)c(OC)c2)CC1 (stereo not given)	-6	-2	-11	15*	0
CC1CCCCN1CCNC(=O)c1ccc2c(c1)N(Cc1cccc(Cl)c1)C(=O)c1ccccc1S2=O (stereo not given)	3	-2	5	18*	-1
COc1cccc(NC(=O)CN(C)CC(=O)NCc2ccc(F)cc2)c1	-4	-4	1	5	-2
CS(=O)(=O)N1CCN(c2ccc(NC(=O)c3ccc(-c4ccc(Cl)cc4)o3)cc2)CC1	-1	-5	-7	-12	2
O=C1NC(c2ccc(Br)cc2)Nc2ccccc21 (stereo not given)	-6	1	0	2	107*
CC(C)CC(=O)N1CCN(C(=O)c2ccc(F)cc2)CC1	-3	3	2	16*	-1
COc1cc(/C=C2\SC(=Nc3ccc(O)cc3)NC2=O)cc(OC)c1O	0	0	-3	11*	-3
N#C/C(=C\c1ccc(OCCN2CCOCC2)cc1)C(=O)Nc1ccccc1	-1	1	-5	1	0
NNC(=O)Cn1c2ccccc2c2ccccc21	-1	-2	-5	4	-5
CCOc1ccccc1NC(C)C(=O)NC(=O)NC1CCCCC1 (stereo not given)	-4	0	-7	5	-2
COCCNC(=O)c1ccc(-n2c(SCc3ccncc3)nc3ccccc3c2=O)cc1	0	8	2	i	2
Cc1ccc(C(=O)N2CCN(C/C=C/c3ccccc3)CC2)cc1S(=O)(=O)N1CCOCC1	-2	0	-5	nt	-1
O=C(COC(=O)c1nc(Cl)ccc1Cl)NCc1ccccc1	-1	-9	-2	14*	0
COc1cccc(/C=N/n2c(N)c(S(=O)(=O)c3cccs3)c3nc4ccccc4nc32)c1	-4	2	-3	1	-1
Cc1[nH]c2ccccc2c1/C=C/c1cc[n+](C)cc1	-136	95*	-134	nt	-39
Cn1c(CC(=O)NNC(=O)c2cccnc2)nc2ccccc21	-6	-9	1	19*	1
O=C(COc1ccc(Cl)cc1)NCc1ccncc1	-3	1	-2	0	6
SMILES	Keap1-Nrf2 PPI	RTF Ca sens act	RTF Ca sens inh	LANA-H2A inh	LANA DNA inh
COc1ccc(-c2nn(CCC(=O)O)cc2/C=N/NC(N)=S)cc1	-4	9	-12	19*	0
CCc1c(C)nc2c(-c3ccccc3OC)c(C)[nH]n2c1=O	-1	1	3	-7	-3
O=C(O)CCCN1C(=O)/C(=C\c2ccco2)SC1=S	3	1	12	nt	43
Cc1ccc2c(c1)c(-c1ccccc1)nc1nncn12	2	5	0	-3	3
CCCCn1nc(C(=O)N(CC)CC(=O)Nc2c(F)cccc2F)c2ccccc2c1=O	-1	0	-8	-4	4
NNC(=O)c1nc(-c2ccccc2)cc(-c2ccccc2)n1	0	-4	-6	0	1

Screening data from PubChem.
